The text below walks through data of paper PMC5540273 (PLoS ONE, 2017).

“And” between values parts separate entries of the source, which are not always exact repeats. Equal values may be shown once. Read-outs that look alike come from different tables or passages of the source.

For one assay, the system named is DMPK. To be noted: concentration: 1 μM, replicates: in singlicate; n = 1.
The next assay relates to T1, DRAK1.
T1 construct: gene STK17A
The conditions noted are these: concentration: 1 μM, replicates: in singlicate, n = 1.

The test system of another assay is T2, DRAK2.
T2 construct: gene STK17B
The conditions noted are these: concentration: 1 μM, replicates: in singlicate, n = 1.

Another assay relates to DYRK1A. The conditions noted are these: concentration: 1 μM, replicates: in singlicate; n = 1.
Another assay has as its system DYRK1B. To be noted: concentration: 1 μM, replicates: in singlicate, n = 1.
The subject of the next assay is DYRK2. The conditions noted are these: concentration: 1 μM, replicates: in singlicate, n = 1.
Another assay relates to EGFR. The conditions noted are these: concentration: 1 μM, replicates: in singlicate, n = 1.
The subject of another assay is EIF2AK1. The conditions noted are these: concentration: 1 μM, replicates: in singlicate, n = 1.
In a further assay the test system is EPHA1. To be noted: concentration: 1 μM, replicates: in singlicate; n = 1.
The next assay relates to EPHA2. The conditions noted are these: concentration: 1 μM, replicates: in singlicate; n = 1.
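Also: KINOMEscan kinase panel screen.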

On to `Fc1ccc(-c2nn3c(OCC(F)(F)F)cccc3c2-c2ccncc2)cc1` [GW514784], for which the “%Inh” value in the assay on DMPK stood at 0%; in the assay on DRAK1, 18%; in the assay with DRAK2, 0%; with DYRK1A, 3%; in the assay with DYRK1B, 0%; in the assay on DYRK2, 10%. Moreover, the “%Inh” value with EGFR was found to be 20%; in the assay on EIF2AK1 it was 0%; in the assay with EPHA1 it was 8%; in the assay on EPHA2 it was 7%.

Turning to `O=C(Nc1cccc(-c2nn3ncccc3c2-c2ccnc(Nc3cccc(C(F)(F)F)c3)n2)c1)c1c(F)cccc1F` [GSK299495], the “%Inh” value is listed as 0% in the assay with DMPK; 4% in the assay with DRAK1; 0% in the assay with DRAK2; 14% in the assay on DYRK1A; 0% in the assay on DYRK1B; 0% in the assay on DYRK2. The “%Inh” value was 99.1% in the assay with EGFR, 18% in the assay with EIF2AK1, 41% in the assay with EPHA1 and 0% in the assay on EPHA2.

In the case of `N#Cc1c(N2CCOCC2)sc(-c2ccn[nH]2)c1-c1ccc(Cl)cc1`, the “%Inh” value with DMPK turned out to be 4%; in the assay on DRAK1, 0%; in the assay with DRAK2, 0%; in the assay with DYRK1A, 0%; in the assay with DYRK1B, 47%; with DYRK2 it was 0%. Besides, the “%Inh” value is on record as 0% with EGFR, 0% in the assay on EIF2AK1, 1% with EPHA1 and 0% with EPHA2.

`Cl.Cl.Cl.Fc1ccc(-c2ncn(C3CCNCC3)c2-c2ccnc(Nc3ccccc3)n2)cc1` [SB-238039]: the “%Inh” value in the assay on DMPK was 28%; with DRAK1 (1 µM), 9% and 3%; in the assay on DRAK2 (1 µM) it was 18% and 6%; with DYRK1A, 0%; with DYRK1B (1 µM), 6% and 7%; in the assay on DYRK2 (1 µM) it was 11% and 0%. In addition, the “%Inh” value in the assay on EGFR (1 µM) is 90.1% and 72%; with EIF2AK1 (1 µM), 0% and 1%; with EPHA1, 0%; in the assay on EPHA2, 0%.

In the case of `NS(=O)(=O)c1cccc(-c2ccc3ncc(N4CCOCC4)nc3c2)c1` [GSK1535721], the “%Inh” value with DMPK was found to be 0%; in the assay with DRAK1 it was 0%; in the assay with DRAK2, 0%; in the assay with DYRK1A, 0%; in the assay on DYRK1B, 4%; with DYRK2 it was 28%. The “%Inh” value with EGFR was determined as 12%; in the assay with EIF2AK1 it was 0%; in the assay with EPHA1, 0%; in the assay with EPHA2, 7%.

For the molecule `O=C(Nc1n[nH]c2cc(-c3cccc(F)c3)ccc12)C1CC1` [SB-735464], the “%Inh” value is reported as 0% in the assay on DMPK; 7% with DRAK1; 0% in the assay with DRAK2; 10% in the assay on DYRK1A; 0% in the assay with DYRK1B; 16% in the assay on DYRK2. The “%Inh” value is recorded as 0% with EGFR, 0% with EIF2AK1, 25% with EPHA1 and 0% with EPHA2.

On to `CCCCCc1nc2c(N)ncnc2n1CCCCC` [SKF-97255], for which the “%Inh” value in the assay on DMPK worked out at 0%; with DRAK1, 0%; in the assay with DRAK2, 11%; in the assay with DYRK1A it was 0%; in the assay on DYRK1B it was 0%; with DYRK2, 27%. In addition, the “%Inh” value in the assay with EGFR, in the assay on EIF2AK1, in the assay on EPHA1 and in the assay on EPHA2 was 0% in each case.

Consider `Cc1nnc(-c2ccc3ncc(-c4ccc(S(C)=O)cc4)n3c2)o1` (stereo not shown), for which the “%Inh” value in the assay on DMPK is given as 1%; with DRAK1, 0%; in the assay with DRAK2 it was 7%; in the assay on DYRK1A it was 16%; in the assay with DYRK1B, 66%; in the assay on DYRK2, 6%. Moreover, the “%Inh” value in the assay with EGFR is listed as 9%; in the assay on EIF2AK1, 6%; with EPHA1 it was 0%; in the assay with EPHA2, 0%.

Consider `O=C(NCCCN1CCOCC1)c1cccc(Nc2nccc(Nc3ccc(Oc4ccccc4)cc3)n2)c1` [GW663929], for which the “%Inh” value in the assay with DMPK was found to be 0%; in the assay on DRAK1, 10%; in the assay on DRAK2, 8%; in the assay with DYRK1A it was 0%; in the assay with DYRK1B, 31%; in the assay on DYRK2 it was 16%. In addition, the “%Inh” value in the assay on EGFR amounted to 80%; in the assay on EIF2AK1, 0%; in the assay on EPHA1, 0%; with EPHA2, 0%.

As for `CN(C1=C(c2ccccc2)C(=O)NC1=O)c1ccccc1` [SB-334860], the “%Inh” value came out at 0% with DMPK; 3% with DRAK1; 0% in the assay on DRAK2; 10% in the assay on DYRK1A; 9% in the assay on DYRK1B; 10% in the assay with DYRK2. Besides, the “%Inh” value with EGFR was 27%; in the assay with EIF2AK1, 6%; with EPHA1, 6%; in the assay on EPHA2 it was 1%.

For the molecule `NS(=O)(=O)CCc1cccc(Nc2nccc(-c3c(-c4cccc(NC(=O)c5c(F)cccc5F)c4)nn4ccccc34)n2)c1` [GSK336735], the “%Inh” value in the assay with DMPK came to 11%; in the assay with DRAK1, 4%; with DRAK2 it was 12%; with DYRK1A it was 20%; with DYRK1B, 0%; with DYRK2 it was 12%. Moreover, the “%Inh” value with EGFR was 100%; in the assay with EIF2AK1, 0%; in the assay on EPHA1 it was 69%; in the assay on EPHA2, 71%.

In the case of `c1ccc(-c2cc(-c3c[nH]nc3-c3ccccn3)ccn2)cc1` [GW576604], the “%Inh” value turned out to be 0% with DMPK; 11% with DRAK1; 0% in the assay with DRAK2; 4% with DYRK1A; 0% in the assay on DYRK1B; 0% in the assay on DYRK2. The “%Inh” value is 17% in the assay on EGFR, 0% in the assay with EIF2AK1, 0% in the assay with EPHA1 and 0% in the assay with EPHA2.

For the molecule `Cc1nnc(-c2ccc(C)c(-c3ccc(C(=O)Nc4ccc(NS(C)(=O)=O)cc4)cc3)c2)o1` [GW702865], the “%Inh” value is 0% with DMPK; 0% in the assay on DRAK1; 0% in the assay on DRAK2; 0% in the assay on DYRK1A; 1% in the assay on DYRK1B; 0% with DYRK2. For the same molecule, the “%Inh” value in the assay on EGFR is 13%; in the assay on EIF2AK1, 0%; in the assay on EPHA1 it was 0%; in the assay on EPHA2, 16%.

Take `Cl.Oc1cccc(Nc2ccnc3cc(-c4ccncc4)ccc23)c1` [GW494601]: the “%Inh” value was determined as 0% in the assay with DMPK; 11% in the assay with DRAK1; 0% in the assay on DRAK2; 25% in the assay on DYRK1A; 7% in the assay with DYRK1B; 43% with DYRK2. For the same molecule, the “%Inh” value came out at 76% with EGFR, 0% with EIF2AK1, 98.8% in the assay on EPHA1 and 84% with EPHA2.

Regarding `COc1ccc(CNC(=O)NC2CCN(c3ccnc(Nc4ccc(OC)cc4)n3)C2)cc1` (stereo not shown) [GSK1379727], the “%Inh” value with DMPK worked out at 0%; in the assay on DRAK1, 0%; in the assay with DRAK2 it was 0%; with DYRK1A, 20%; with DYRK1B it was 0%; with DYRK2, 0%. The “%Inh” value with EGFR was determined as 18%; in the assay on EIF2AK1 it was 0%; in the assay with EPHA1, 0%; in the assay with EPHA2, 14%.

Take `N#Cc1ccc(-c2cc(-c3c[nH]nc3-c3ccccn3)ccn2)cc1` [GW693028]: the “%Inh” value came to 0% in the assay on DMPK; 0% with DRAK1; 0% in the assay with DRAK2; 17% in the assay with DYRK1A; 0% in the assay with DYRK1B; 0% in the assay with DYRK2. Further, the “%Inh” value was 0% with EGFR, 6% with EIF2AK1, 17% in the assay with EPHA1 and 2% in the assay on EPHA2.
